Assay results published in the supplement of paper PMC11732987, “Enantioselective OTUD7B fragment discovery through chemoproteomics screening and high-throughput optimisation” (Communications Chemistry, 2025).

Assays:
Assay in all cases: log2 ratio of Biotin-Ahx-Ub-VS probe labelling (fragment/DMSO); higher = less target engagement (more negative = stronger competition), active = hit call of the paper (q ≤ 0.05, log2 ratio ≤ -1)
Settings in all cases: compound concentration: 200 uM; treatment time: 3 h
[1] = target: T1, USP42 (UniProt Q9H9J4)
T1 sequence (whole entry): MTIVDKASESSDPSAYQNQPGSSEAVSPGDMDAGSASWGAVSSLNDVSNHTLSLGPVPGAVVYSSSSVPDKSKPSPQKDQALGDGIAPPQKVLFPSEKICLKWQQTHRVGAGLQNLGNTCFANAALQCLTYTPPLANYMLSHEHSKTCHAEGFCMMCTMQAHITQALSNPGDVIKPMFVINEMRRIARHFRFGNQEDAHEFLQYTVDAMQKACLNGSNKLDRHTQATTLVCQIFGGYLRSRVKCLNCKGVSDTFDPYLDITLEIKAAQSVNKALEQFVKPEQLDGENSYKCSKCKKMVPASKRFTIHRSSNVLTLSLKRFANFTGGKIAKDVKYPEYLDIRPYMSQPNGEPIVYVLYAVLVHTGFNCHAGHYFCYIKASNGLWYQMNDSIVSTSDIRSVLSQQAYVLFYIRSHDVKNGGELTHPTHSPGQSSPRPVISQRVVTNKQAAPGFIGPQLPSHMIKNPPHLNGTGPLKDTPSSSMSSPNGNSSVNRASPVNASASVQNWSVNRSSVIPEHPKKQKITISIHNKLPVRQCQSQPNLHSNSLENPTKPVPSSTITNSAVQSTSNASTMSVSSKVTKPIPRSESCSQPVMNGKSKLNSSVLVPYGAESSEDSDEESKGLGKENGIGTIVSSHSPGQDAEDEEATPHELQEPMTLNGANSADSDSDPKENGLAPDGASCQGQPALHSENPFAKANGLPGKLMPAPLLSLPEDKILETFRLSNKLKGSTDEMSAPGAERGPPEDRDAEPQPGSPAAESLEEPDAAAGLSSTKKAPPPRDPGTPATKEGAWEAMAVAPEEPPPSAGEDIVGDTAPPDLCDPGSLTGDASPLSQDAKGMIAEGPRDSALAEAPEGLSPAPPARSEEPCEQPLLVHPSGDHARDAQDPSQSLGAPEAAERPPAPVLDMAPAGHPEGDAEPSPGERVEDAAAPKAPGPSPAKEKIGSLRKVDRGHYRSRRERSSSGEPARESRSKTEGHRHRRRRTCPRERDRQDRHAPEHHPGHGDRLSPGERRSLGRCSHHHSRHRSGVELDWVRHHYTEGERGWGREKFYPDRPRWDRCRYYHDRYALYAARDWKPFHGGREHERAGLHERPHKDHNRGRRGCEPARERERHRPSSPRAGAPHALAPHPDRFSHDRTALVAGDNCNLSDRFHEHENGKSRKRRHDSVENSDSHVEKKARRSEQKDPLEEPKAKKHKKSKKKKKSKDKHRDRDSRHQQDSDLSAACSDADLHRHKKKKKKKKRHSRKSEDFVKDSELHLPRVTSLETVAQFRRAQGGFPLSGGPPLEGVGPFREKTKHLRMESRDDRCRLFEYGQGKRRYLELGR
Method in brief: (§1)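 HEK293T lysate (495 µg per sample, in Tris/CHAPS/IGEPAL buffer with protease inhibitors) was exposed in triplicate for 3 h to fragment at 200 µM or to vehicle, then to Biotin-Ahx-Ub-VS at 0.5 µM final for 1 h. Labelled DUBs were enriched on NeutrAvidin, digested with LysC and trypsin, and analysed by diaPASEF LC-MS/MS. Spectronaut label-free quantities were normalised to the global median, and values are average log2 ratios of fragment over vehicle from an unpaired t-test. Only proteins with ≥2 unique peptides were used.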

[2] = target: USP46 (UniProt P62068)
Method in brief: as §1

[3] = target: T2, USP47 (UniProt Q96K76)
T2 sequence (whole entry): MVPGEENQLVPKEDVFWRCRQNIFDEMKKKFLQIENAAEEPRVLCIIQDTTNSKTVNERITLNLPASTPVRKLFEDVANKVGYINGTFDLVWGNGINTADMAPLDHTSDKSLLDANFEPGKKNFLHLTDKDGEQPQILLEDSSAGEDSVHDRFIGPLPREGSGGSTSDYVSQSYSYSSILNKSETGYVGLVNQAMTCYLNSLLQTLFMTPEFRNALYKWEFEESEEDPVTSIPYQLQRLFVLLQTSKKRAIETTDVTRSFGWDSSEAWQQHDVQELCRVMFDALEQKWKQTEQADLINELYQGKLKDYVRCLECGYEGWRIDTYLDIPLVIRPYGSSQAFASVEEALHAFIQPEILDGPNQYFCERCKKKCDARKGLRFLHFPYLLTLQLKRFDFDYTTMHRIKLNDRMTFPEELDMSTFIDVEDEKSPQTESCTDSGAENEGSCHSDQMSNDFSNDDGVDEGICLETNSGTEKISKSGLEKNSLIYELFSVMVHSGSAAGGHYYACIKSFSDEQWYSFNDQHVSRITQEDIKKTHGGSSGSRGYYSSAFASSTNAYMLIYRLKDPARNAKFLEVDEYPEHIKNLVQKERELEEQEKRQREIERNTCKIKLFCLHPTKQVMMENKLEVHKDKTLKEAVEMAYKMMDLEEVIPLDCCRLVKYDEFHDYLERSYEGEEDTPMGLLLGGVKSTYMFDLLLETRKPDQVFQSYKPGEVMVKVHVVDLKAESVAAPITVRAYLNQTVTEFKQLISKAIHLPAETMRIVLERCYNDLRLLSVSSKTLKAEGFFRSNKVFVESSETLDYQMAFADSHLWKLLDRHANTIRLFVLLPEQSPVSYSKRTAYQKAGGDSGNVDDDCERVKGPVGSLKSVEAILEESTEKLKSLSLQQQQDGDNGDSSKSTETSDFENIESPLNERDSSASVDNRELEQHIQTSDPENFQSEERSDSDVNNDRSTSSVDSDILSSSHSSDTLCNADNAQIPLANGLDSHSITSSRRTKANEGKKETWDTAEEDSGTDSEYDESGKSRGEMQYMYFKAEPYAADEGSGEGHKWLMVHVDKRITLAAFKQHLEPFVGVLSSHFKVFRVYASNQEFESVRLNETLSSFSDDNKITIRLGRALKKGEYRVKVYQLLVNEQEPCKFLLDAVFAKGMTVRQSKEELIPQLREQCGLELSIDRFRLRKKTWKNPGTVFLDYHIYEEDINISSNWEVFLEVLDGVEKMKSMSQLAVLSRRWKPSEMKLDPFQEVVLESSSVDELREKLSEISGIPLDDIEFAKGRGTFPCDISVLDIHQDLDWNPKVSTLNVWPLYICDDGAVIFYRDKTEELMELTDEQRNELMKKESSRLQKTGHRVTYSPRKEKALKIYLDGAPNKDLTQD
Method in brief: as §1

[4] = target: T3, USP48 (UniProt Q86UV5)
T3 sequence (whole entry): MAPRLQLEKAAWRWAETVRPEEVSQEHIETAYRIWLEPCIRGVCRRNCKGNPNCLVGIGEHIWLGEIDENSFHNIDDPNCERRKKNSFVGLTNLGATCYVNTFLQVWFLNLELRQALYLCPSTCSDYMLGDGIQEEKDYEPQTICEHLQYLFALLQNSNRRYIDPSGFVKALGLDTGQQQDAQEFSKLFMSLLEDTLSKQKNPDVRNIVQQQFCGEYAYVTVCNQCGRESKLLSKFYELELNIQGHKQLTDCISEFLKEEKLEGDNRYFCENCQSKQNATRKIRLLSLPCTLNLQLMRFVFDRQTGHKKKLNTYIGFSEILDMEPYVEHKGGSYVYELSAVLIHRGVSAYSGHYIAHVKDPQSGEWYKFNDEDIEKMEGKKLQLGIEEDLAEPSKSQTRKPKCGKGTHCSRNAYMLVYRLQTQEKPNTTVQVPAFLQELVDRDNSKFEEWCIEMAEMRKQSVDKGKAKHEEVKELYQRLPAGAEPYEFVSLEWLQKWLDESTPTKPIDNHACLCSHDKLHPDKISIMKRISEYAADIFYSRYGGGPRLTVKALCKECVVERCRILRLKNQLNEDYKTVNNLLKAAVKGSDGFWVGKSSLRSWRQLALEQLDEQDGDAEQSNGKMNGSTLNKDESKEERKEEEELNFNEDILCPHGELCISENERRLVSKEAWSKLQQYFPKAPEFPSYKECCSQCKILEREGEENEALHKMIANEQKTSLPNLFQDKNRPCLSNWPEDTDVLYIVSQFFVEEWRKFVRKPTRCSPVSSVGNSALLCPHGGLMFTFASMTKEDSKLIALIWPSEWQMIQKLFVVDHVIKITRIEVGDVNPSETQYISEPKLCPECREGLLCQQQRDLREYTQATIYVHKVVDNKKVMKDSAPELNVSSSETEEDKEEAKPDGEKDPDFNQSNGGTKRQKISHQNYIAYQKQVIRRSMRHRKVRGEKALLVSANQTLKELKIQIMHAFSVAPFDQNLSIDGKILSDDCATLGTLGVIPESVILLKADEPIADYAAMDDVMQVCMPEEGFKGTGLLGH
Method in brief: as §1

[5] = target: T4, USP5 (UniProt P45974)
T4 sequence (whole entry): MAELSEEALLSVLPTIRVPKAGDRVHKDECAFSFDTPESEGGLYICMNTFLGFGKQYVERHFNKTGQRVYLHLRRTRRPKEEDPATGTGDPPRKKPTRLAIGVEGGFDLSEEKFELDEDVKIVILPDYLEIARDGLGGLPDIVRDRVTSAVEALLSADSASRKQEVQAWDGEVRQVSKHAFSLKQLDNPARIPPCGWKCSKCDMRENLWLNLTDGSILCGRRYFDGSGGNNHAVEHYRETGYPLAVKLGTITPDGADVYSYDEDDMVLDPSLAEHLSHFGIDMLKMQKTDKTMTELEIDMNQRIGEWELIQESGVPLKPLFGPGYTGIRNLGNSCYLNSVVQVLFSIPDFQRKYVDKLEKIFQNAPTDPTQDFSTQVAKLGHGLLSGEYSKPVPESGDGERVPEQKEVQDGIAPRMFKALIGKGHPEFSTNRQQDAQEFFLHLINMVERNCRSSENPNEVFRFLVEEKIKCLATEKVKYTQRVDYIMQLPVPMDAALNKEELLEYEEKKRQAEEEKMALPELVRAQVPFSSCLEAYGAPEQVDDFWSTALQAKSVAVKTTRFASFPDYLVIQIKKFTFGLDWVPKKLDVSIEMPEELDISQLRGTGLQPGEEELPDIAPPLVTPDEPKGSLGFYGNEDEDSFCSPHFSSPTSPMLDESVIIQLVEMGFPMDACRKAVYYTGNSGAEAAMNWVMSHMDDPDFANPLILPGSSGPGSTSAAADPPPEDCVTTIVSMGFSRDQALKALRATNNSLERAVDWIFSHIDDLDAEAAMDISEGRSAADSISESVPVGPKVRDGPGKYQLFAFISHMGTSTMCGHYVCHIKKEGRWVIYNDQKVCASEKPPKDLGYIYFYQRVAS
Method in brief: as §1

[6] = target: USP54 (UniProt Q70EL1)
Method in brief: as §1

[7] = target: USP7 (UniProt Q93009)
Method in brief: as §1

[8] = target: T5, USP8 (UniProt P40818)
T5 sequence (whole entry): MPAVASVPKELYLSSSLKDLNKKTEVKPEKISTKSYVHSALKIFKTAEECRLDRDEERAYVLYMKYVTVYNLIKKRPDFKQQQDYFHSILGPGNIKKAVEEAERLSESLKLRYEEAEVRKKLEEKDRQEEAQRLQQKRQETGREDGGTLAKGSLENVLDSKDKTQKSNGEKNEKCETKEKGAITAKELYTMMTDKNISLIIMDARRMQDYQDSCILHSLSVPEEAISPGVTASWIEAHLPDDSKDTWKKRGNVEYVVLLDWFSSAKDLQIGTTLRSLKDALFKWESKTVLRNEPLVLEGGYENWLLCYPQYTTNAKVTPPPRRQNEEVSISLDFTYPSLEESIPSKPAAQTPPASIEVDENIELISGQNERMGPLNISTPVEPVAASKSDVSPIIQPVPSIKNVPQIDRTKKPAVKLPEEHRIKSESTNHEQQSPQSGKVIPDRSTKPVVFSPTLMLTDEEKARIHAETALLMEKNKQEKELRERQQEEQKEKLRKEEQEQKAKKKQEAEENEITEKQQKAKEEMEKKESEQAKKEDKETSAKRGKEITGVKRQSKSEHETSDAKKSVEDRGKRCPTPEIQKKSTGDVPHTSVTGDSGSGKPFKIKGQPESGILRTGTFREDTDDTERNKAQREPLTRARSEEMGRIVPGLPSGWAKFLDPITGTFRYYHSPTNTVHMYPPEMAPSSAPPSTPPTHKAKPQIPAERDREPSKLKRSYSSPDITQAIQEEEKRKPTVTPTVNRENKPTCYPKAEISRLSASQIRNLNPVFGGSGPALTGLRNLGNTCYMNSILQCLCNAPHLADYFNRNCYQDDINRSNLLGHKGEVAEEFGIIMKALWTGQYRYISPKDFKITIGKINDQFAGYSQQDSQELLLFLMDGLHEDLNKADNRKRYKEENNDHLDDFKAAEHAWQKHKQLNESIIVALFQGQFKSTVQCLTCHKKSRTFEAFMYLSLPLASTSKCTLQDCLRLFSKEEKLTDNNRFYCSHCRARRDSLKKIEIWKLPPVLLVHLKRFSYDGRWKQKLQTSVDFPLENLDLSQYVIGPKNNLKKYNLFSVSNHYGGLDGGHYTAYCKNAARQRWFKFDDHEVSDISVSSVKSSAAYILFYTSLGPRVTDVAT
Method in brief: as §1

[9] = target: USP9X (UniProt Q93008)
Method in brief: as §1

[10] = target: UniProt O00487
Method in brief: as §1

Measured: log2 ratio of Biotin-Ahx-Ub-VS probe labelling

Sequence of USP54 (Q70EL1 whole entry): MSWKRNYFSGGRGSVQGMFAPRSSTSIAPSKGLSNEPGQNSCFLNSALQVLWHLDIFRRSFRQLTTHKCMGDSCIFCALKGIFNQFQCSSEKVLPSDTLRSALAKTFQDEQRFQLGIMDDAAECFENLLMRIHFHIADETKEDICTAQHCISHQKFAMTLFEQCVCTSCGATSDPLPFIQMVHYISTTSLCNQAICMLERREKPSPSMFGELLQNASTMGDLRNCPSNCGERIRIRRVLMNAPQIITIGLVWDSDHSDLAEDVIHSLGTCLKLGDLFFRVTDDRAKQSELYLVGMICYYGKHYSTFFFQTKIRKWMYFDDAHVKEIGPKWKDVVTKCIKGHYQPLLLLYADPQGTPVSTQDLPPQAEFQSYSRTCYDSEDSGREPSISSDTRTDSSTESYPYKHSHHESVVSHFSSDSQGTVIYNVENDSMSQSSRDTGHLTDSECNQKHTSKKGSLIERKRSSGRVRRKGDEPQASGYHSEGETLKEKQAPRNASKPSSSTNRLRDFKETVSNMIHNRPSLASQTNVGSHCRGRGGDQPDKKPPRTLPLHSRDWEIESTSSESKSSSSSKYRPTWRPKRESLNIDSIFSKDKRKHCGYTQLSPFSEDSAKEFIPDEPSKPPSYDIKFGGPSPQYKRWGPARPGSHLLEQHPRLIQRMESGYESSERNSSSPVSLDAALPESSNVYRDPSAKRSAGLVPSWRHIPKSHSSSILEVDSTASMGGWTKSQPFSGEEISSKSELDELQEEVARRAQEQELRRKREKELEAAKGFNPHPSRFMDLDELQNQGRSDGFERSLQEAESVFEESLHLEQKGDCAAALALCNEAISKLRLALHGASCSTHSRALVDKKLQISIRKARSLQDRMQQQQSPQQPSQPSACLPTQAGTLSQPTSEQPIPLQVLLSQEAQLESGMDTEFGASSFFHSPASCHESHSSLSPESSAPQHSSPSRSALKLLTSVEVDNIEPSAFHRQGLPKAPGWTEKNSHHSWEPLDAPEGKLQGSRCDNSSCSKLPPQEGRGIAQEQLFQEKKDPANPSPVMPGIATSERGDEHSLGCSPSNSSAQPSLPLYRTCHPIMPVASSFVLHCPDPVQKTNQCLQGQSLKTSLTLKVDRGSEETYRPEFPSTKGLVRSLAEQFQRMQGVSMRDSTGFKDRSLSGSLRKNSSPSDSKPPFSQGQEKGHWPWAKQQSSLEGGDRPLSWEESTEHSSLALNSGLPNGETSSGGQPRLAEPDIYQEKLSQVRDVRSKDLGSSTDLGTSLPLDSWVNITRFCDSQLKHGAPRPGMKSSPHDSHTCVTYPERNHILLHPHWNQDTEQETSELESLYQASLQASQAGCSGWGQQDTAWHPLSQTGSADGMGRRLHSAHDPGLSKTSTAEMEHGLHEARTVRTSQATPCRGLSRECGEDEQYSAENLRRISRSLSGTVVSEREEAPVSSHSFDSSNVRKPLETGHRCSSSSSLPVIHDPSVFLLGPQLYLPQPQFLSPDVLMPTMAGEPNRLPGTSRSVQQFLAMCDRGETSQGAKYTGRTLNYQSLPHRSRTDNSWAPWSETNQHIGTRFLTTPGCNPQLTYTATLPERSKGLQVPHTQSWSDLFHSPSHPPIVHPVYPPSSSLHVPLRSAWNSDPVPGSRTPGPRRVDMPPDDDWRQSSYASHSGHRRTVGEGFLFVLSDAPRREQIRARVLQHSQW
Sequence of USP46 (P62068 whole entry): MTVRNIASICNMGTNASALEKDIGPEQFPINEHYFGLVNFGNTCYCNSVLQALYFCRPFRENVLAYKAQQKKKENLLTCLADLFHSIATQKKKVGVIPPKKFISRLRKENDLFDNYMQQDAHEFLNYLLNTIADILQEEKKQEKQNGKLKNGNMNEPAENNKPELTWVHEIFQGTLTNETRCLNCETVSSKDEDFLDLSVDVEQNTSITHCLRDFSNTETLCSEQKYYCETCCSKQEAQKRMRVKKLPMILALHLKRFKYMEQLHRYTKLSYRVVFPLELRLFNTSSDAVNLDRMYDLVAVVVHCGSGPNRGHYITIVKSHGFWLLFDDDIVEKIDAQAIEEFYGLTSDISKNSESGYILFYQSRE
Sequence of USP7 (Q93009 whole entry, looked up): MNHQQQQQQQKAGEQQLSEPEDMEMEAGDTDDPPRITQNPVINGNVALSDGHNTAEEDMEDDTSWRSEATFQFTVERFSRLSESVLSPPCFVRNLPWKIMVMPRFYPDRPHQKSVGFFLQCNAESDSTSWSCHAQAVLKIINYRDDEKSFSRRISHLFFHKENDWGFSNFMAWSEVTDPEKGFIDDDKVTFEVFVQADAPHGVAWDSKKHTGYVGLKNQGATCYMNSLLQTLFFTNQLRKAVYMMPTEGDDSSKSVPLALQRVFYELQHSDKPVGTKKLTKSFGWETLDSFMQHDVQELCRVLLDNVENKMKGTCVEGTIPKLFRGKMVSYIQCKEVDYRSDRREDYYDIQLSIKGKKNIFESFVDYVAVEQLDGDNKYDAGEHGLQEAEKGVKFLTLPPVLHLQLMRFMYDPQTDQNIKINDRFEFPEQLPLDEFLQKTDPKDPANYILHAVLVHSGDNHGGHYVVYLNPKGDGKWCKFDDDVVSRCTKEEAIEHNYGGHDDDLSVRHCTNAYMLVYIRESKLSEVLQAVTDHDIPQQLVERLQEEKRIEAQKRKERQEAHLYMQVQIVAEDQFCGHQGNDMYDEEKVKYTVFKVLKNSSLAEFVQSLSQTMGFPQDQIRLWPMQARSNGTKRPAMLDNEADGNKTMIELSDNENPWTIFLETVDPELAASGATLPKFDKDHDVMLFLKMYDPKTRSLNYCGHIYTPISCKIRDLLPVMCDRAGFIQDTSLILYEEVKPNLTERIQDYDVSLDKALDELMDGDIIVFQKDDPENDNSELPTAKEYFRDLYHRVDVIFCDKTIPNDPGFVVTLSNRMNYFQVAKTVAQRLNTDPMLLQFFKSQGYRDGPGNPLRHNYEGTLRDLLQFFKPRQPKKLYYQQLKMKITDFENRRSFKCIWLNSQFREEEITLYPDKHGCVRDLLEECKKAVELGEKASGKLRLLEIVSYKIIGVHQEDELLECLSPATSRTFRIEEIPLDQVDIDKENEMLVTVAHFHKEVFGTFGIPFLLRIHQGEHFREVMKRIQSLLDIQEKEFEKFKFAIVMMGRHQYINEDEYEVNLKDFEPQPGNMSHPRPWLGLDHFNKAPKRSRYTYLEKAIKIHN
Sequence of UniProt O00487 (O00487 whole entry): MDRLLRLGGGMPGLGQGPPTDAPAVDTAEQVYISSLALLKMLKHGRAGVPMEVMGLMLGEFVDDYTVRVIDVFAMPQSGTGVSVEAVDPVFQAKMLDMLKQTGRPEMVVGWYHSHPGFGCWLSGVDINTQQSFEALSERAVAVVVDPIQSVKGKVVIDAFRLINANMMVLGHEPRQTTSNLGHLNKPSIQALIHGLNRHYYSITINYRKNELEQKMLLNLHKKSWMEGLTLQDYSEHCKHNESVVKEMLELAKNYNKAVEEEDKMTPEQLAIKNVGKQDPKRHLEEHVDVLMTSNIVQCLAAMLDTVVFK

CCCn1nccc1NC(=O)CCl
inactive: [1] 0.302 | [2] -0.137 | [3] -0.323 | [4] -0.124 | [5] -0.757 | [6] 0.705 | [7] -0.254 | [8] -0.318 | [9] -0.239 | [10] -0.102
